The results in this text go back to ChEMBL document CHEMBL3988442, “University of Dundee, Small-Polar-MMV Screening Library” (2021).

For some of these results: Results with a measured potency or affinity are listed apart.

Common to all, as to parameters: scale not given: direction of the effect not stated beside the values
For assay [1], the target named is Protein translocase subunit SecA (Escherichia coli (strain K12)) (UniProt P10408). Put plainly: Assay to Identify E. coli SecA ATPase Inhibitors. To be noted: 30 µM. It counts as functional.
In assay [2] the target is T1, Ubiquitin-activating enzyme e1, putative (Leishmania donovani (strain BPK282A1)) (UniProt E9BSI1).
T1 sequence (whole entry): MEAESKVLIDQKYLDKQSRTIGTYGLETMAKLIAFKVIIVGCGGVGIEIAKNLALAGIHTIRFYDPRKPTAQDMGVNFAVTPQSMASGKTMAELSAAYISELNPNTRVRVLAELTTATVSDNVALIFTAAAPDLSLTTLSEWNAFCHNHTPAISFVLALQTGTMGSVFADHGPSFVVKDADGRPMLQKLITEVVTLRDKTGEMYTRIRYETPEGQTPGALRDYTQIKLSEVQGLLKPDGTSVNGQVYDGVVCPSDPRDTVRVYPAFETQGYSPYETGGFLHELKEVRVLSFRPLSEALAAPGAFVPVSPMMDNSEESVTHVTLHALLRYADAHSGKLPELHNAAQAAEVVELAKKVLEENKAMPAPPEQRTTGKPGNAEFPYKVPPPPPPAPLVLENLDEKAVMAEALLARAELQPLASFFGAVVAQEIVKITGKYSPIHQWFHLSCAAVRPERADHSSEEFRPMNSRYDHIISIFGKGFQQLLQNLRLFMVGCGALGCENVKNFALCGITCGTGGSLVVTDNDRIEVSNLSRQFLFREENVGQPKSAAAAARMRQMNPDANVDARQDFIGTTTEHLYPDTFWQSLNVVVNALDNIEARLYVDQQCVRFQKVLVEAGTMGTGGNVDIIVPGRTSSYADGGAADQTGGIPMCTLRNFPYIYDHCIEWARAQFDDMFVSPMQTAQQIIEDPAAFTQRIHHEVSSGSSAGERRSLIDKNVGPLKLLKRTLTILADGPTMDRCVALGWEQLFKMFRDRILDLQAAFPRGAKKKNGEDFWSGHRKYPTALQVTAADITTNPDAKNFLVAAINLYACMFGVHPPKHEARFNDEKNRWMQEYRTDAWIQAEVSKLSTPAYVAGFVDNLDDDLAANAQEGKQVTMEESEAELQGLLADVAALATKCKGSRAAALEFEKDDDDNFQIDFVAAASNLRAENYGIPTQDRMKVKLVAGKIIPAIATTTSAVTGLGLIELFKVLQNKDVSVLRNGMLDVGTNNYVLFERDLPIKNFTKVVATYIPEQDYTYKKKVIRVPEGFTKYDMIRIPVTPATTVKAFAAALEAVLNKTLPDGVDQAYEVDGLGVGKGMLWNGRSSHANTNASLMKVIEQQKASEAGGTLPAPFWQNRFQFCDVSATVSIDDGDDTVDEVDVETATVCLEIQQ
Put plainly: Leishmania donovani Ubiquitin Activating Enzyme (LdE1). Type of assay: functional. To be noted: 30 µM.

Assay [3] deals with AMP-activated protein kinase, AMPK (Homo sapiens) (UniProt P54646+O43741+P54619+Q9UGJ0+Q9Y478+Q13131+Q9UGI9). Put plainly: AMP-dependent Kinase enzyme assay. An in vitro enzyme assay that detects ADP turnover that is directly proportional to AMPK activity. This uses naive AMPK that is activated during the assay with MK-8722. Type of assay: functional. To be noted: 30 µM.
Assay [4] addresses Sialic acid-binding Ig-like lectin 9 (Homo sapiens) (UniProt Q9Y336). Put plainly: Hs-Siglec9 ALPHAscreen SOP 20170721. To be noted: 10 µM. A general note: Alpha assays give light when donor and acceptor beads are brought close together.
For the next assay, the system named is Trypanosoma cruzi. Put plainly: Trypanosoma cruzi phosphomannomutase and mannose-1-phosphate guanylyltransferase assay. Type of assay: functional. As to conditions: 10 µM.
Assay [5] addresses T2, Arginase-2, mitochondrial (Homo sapiens) (UniProt P78540).
T2 sequence (whole entry): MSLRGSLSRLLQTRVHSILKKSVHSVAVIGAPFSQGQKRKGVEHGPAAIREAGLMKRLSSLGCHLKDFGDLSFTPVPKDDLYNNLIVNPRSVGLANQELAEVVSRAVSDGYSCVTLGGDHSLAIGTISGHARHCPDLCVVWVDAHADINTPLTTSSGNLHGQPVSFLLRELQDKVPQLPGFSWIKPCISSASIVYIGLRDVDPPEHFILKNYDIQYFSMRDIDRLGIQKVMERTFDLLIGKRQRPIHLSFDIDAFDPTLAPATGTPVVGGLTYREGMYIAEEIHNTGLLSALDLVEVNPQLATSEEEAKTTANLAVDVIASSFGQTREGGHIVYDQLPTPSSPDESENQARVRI
Put plainly: in vitro enzyme assay to detect the production of urea directly proportional to the activity of Arginase II. Also: in the data most compounds retested in dose-response had high values. Type of assay: functional. As to conditions: 33.3 µM.

For assay [6], the target named is T3, Proteasome subunit beta (Trypanosoma cruzi) (UniProt O96673).
T3 sequence (whole entry): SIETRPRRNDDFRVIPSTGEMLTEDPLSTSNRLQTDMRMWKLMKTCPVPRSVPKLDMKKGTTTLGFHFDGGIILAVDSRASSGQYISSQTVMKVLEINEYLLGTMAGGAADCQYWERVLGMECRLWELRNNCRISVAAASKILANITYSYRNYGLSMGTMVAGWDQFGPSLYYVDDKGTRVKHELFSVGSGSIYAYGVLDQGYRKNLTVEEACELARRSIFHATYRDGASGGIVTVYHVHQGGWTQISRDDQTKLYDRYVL
Put plainly: Trypanosoma cruzi proteasome chymotrypsin-like activity (TcProtChymo) assay. Also: in the data most compounds retested in dose-response had high values. To be noted: 9.37 µM. Type of assay: functional.

The next assay is filed under the species Homo sapiens. Put plainly: To identify inhibition of the IFN signalling (Jak-Stat) pathway via expression of an eGFP reporter gene under the control of an IFN-stimulated response element (ISRE) containing MxA promoter. Type of assay: functional. To be noted: 30 µM. In general terms: Reporter assays use an easily measured gene product as a stand-in for the process of interest.

Assay [7] concerns the target T4, Tyrosyl-tRNA synthetase, putative (Trypanosoma cruzi (strain CL Brener)) (UniProt Q4DSP6).
T4 sequence (whole entry): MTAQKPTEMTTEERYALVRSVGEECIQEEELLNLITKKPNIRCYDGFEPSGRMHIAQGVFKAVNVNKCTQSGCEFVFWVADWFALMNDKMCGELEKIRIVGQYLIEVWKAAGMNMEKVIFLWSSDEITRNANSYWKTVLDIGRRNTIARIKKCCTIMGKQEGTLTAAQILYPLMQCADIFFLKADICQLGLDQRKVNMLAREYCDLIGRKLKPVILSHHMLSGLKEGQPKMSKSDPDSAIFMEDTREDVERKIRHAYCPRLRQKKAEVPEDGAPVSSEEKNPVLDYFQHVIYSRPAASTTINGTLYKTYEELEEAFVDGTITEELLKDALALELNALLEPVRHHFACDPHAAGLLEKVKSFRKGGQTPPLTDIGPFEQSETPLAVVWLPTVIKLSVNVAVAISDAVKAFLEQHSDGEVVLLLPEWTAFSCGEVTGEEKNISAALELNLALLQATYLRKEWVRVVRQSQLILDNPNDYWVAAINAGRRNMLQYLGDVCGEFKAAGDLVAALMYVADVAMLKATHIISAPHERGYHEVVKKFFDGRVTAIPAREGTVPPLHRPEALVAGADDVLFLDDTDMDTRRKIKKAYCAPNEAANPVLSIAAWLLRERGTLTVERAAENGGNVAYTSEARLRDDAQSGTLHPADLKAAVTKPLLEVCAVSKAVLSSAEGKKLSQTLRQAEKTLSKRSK
Put plainly: Trypanosoma cruzi tyrosyl tRNA synthetase (TcYRS) _High Tyrosine SOP. Also: in the data most compounds retested in dose-response had high values. As to conditions: 30 µM. It counts as functional.

The target of assay [8] is T4, Tyrosyl-tRNA synthetase, putative (Trypanosoma cruzi (strain CL Brener)). Put plainly: Trypanosoma cruzi tyrosyl tRNA synthetase (TcYRS) SOP. Type of assay: functional. As to conditions: 30 µM.
Assay [9] has as its target Chromo domain-containing protein 1 (Saccharomyces cerevisiae (strain ATCC 204508 / S288c) (Baker's yeast)) (UniProt P32657). Put plainly: ScCHD-1 Enzyme Inhibition Assay. Also: in the data most compounds retested in dose-response had high values. To be noted: 30 µM. It counts as functional.

Sialic acid-binding Ig-like lectin 9 (Homo sapiens), sequence (Q9Y336 whole entry): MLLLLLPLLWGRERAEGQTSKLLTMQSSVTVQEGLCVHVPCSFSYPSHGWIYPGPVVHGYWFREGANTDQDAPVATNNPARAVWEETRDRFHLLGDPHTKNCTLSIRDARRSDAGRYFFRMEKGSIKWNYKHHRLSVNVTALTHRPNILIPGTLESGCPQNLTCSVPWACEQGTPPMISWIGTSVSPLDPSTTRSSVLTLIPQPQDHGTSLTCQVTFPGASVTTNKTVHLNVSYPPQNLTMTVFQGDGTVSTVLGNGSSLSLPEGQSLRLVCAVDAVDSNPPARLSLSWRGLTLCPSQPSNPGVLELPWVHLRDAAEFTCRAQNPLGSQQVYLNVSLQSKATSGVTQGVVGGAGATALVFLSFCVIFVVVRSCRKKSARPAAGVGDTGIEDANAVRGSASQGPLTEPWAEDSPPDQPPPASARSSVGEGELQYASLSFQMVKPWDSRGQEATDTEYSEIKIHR
Protein translocase subunit SecA (Escherichia coli (strain K12)), sequence (P10408 whole entry): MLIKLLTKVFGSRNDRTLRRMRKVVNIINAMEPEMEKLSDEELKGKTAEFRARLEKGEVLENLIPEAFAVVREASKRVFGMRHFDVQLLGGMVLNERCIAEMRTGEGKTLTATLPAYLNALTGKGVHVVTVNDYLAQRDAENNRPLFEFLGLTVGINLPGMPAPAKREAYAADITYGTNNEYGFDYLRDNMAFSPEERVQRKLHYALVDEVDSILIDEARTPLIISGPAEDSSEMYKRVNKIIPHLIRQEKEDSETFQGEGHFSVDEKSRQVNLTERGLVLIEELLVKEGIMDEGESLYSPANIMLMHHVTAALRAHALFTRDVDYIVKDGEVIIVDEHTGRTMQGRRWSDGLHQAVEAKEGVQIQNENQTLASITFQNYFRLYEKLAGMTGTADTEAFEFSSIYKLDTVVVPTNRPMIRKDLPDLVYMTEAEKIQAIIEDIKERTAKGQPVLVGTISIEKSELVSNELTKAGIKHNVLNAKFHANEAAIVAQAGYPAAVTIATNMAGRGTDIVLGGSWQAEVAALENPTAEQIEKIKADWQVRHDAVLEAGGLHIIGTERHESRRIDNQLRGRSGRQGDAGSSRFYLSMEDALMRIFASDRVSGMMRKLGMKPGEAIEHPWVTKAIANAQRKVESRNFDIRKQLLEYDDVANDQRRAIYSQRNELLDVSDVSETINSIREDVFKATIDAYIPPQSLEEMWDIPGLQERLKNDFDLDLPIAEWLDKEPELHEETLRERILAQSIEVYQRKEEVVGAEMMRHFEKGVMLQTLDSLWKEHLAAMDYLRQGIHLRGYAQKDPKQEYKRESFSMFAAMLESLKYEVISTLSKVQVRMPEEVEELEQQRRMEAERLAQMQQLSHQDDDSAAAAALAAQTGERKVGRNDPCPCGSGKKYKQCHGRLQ
Chromo domain-containing protein 1 (Saccharomyces cerevisiae (strain ATCC 204508 / S288c) (Baker's yeast)), sequence (P32657 whole entry, the tested form may be a part): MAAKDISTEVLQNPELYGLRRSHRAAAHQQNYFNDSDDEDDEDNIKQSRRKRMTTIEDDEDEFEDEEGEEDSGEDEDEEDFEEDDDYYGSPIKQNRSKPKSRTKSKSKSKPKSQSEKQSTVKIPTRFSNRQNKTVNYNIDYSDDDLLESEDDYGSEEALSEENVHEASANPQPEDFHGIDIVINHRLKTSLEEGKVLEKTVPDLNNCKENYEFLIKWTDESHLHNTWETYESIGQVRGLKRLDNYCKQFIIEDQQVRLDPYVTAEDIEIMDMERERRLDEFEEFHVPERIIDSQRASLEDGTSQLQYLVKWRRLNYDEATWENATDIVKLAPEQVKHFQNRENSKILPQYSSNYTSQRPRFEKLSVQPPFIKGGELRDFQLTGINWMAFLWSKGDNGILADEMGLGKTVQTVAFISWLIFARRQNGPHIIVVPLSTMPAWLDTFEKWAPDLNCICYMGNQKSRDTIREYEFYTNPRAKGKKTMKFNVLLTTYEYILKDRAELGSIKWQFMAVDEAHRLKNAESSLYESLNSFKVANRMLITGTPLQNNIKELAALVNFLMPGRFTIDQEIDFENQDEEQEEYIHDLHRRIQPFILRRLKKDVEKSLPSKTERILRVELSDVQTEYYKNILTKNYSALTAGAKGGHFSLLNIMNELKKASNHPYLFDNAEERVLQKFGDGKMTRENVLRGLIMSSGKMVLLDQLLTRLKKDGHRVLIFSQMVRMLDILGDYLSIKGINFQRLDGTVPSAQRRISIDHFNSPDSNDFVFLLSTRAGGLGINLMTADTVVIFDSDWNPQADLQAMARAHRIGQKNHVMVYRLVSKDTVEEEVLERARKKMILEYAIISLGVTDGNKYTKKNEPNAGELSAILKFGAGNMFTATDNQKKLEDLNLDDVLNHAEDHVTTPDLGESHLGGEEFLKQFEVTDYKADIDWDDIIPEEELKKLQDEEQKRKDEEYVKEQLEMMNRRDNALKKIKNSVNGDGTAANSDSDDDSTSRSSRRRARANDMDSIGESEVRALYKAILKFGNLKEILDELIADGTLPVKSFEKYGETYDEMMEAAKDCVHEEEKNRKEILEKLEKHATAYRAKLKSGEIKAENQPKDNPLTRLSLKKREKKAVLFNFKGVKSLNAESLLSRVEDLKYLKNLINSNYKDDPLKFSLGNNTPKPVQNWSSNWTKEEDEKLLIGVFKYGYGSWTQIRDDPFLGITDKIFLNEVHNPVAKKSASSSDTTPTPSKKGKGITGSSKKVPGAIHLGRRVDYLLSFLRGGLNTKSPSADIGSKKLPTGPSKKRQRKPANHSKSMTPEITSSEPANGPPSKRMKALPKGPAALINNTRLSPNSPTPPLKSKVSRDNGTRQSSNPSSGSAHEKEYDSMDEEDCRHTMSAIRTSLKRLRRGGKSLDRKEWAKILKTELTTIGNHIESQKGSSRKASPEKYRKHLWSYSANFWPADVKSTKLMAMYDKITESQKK

`CC(C)c1ccsc1C(=O)N1CCCN(Cc2cscn2)CC1`: the Percent Effect is -1.52% in assay [1]; 2.6% in assay [2]; -0.162% in assay [3]; -7.44% in assay [4]; 0.686% in the assay with Trypanosoma cruzi; -2.32% in assay [5]. Besides, the Percent Effect in assay [6] was 19.8%; in the assay filed under Homo sapiens, 21.5%; in [7], 18.1%; in [8], 32.9%; in [9], -19.8%.

As for `CC(NC(=O)NCc1cccnc1N1CCCCC1)c1nccs1` (stereo unspecified), the Percent Effect is -4.11% in assay [1]; 7.79% in assay [2]; 4.63% in assay [3]; 1.05% in assay [4]; 6.37% in the assay with Trypanosoma cruzi; -7.12% in assay [5]. Moreover, the Percent Effect in assay [6] was 1.01%; in the assay listed under Homo sapiens it was 2.75%; in assay [7] it was 5.83%; in assay [8], 14.6%; in assay [9], -7.32%.

Take `COC(=O)c1ccc(N2CCN(C(=O)c3cc(C)on3)C(C)C2)cc1` (stereo unspecified): the Percent Effect was -1.64% in assay [1]; 12.7% in [2]; 13.9% in [3]; 10.2% in assay [4]; -3.87% with Trypanosoma cruzi; 0.76% in assay [5]. For the same compound, the Percent Effect in assay [6] was 9.42%; in the assay filed under Homo sapiens, 7.47%; in assay [7], -2.46%; in [8], 3.8%; in assay [9] it was -6.13%.

In the case of `CCS(=O)(=O)c1ccccc1C(=O)NCc1ccnc(N(C)C)c1`, the Percent Effect is -2.2% in assay [1]; 28.6% in assay [2]; -10.1% in assay [3]; 2.33% in assay [4]; 2.62% in the assay on Trypanosoma cruzi; 4.27% in [5]. In addition, the Percent Effect in assay [6] is 14%; in the assay filed under Homo sapiens, 4.01%; in assay [7] it was 9.71%; in assay [8], 24.4%; in assay [9], -10.5%.

On to `Cc1ccc(-c2ncc(C(=O)NCCNC(=O)C(C)C)s2)c(C)c1`, for which the Percent Effect in assay [1] was -2.93%; in assay [2] it was 5.41%; in assay [3] it was -5.86%; in assay [4], -1.89%; with Trypanosoma cruzi, -3.87%; in assay [5] it was -2%. The Percent Effect was 2.52% in [6]; 15.8% in the assay listed under Homo sapiens; 4.43% in [7]; 11.1% in assay [8]; -8.7% in assay [9].

Regarding `Cc1nccn1CC1CCCN1CCCc1nc(-c2cccs2)no1` (stereo unspecified), the Percent Effect was -0.0404% in assay [1]; 21.6% in assay [2]; -8.26% in [3]; -4.35% in assay [4]; -2.92% with Trypanosoma cruzi; -11.6% in assay [5]. Also, the Percent Effect turned out to be 13.3% in [6]; 36.5% in the assay filed under Homo sapiens; 3.45% in [7]; 13.6% in assay [8]; 2.34% in assay [9].

As to `Cc1nc(CN2CC3(CCN(c4ncc(F)cn4)C3)CC2=O)cs1` (stereo unspecified), the Percent Effect in assay [1] is -1.99%; in assay [2], 0%; in [3], 8.52%; in [4] it was 6.6%; in the assay with Trypanosoma cruzi, -0.69%; in assay [5] it was 1.94%. Besides, the Percent Effect in assay [6] was 0.348%; in the assay filed under Homo sapiens it was 7.34%; in [7] it was 3.17%; in assay [8], 8.97%; in assay [9] it was -4.69%.

As to `Cc1ncc2c(n1)CCN(C(=O)Cc1c(C)noc1C)C2`, the Percent Effect in [1] is -8.55%; in assay [2] it was 13.2%; in [3], -4.54%; in [4] it was 7.88%; in the assay with Trypanosoma cruzi, 9.62%; in assay [5], -1.44%. The Percent Effect in [6] is 8.21%; in the assay listed under Homo sapiens it was -0.465%; in assay [7], 9.36%; in [8], 18.5%; in assay [9] it was -7.72%.

Regarding `CNS(=O)(=O)c1cccc(CNC(=O)c2c(C)oc(C)c2C)c1`, the Percent Effect in assay [1] was -3.91%; in [2] it was 19%; in [3] it was 6.49%; in assay [4], -6.49%; in the assay on Trypanosoma cruzi, 3.79%; in [5], -1.07%. Also, the Percent Effect in [6] came to 18.4%; in the assay filed under Homo sapiens, 7.61%; in assay [7], 2.08%; in assay [8], 15.2%; in [9], 53.2%.

`COc1ccnc(N2CCN(C(=O)CN3CCCC3=O)CC2)n1`: the Percent Effect is -4.51% in assay [1]; 18.4% in [2]; -5.08% in assay [3]; -0.685% in assay [4]; 2.52% in the assay with Trypanosoma cruzi; 2.88% in [5]. Besides, the Percent Effect is 7.02% in assay [6]; 2.97% in the assay listed under Homo sapiens; 8.37% in assay [7]; 25.9% in assay [8]; -11.5% in [9].

`CNS(=O)(=O)c1ccc(CNC(=O)NCC2CCCO2)cc1` (stereo unspecified): the Percent Effect was -5% in [1]; 13% in assay [2]; 16.9% in assay [3]; -9.06% in [4]; 1.67% with Trypanosoma cruzi; -2.74% in assay [5]. The Percent Effect in assay [6] is 12.8%; in the assay filed under Homo sapiens, 14.9%; in assay [7], 0.952%; in assay [8], 18.8%; in assay [9] it was -17.3%.
